Data taken from PubChem BioAssay AID1645882 (National Center for Advancing Translational Sciences (NCATS), 2021).
Values joined by “and” are separate entries in the source; they are usually repeats but may differ in a detail not shown here. Identical values can stand only once. The campaign covered roughly 16,000 compounds. About 120 (0.75%) were called active. Roughly 4% stayed inconclusive and do not appear here. The call rests on the fitted dose curve; in most records, active means well fitted inhibition curve with a large enough effect; inconclusive means small, poorly fitted or top-dose-only effect; inactive means no such curve, though single readings can be large or run the other way. What follows is part of a selection rich in actives, with near analogues and random picks from the rest. Some compounds were tested as several samples or in several runs, with calls that do not always agree.

Each compound was assayed against Rap guanine nucleotide exchange factor 3 (Homo sapiens) (UniProt O95398) (assay: Validation qHTS for antagonist of cAMP-regulated guanine nucleotide exchange factor 3 (EPAC1)). Details: EPAC1 Rap1B-BODIPY-GDP exchange, fluorescence; series mostly up to 150 µM; activity change, negative = inhibition: at the top concentration.
Sequence of Rap guanine nucleotide exchange factor 3 (Homo sapiens) (O95398 whole entry, looked up): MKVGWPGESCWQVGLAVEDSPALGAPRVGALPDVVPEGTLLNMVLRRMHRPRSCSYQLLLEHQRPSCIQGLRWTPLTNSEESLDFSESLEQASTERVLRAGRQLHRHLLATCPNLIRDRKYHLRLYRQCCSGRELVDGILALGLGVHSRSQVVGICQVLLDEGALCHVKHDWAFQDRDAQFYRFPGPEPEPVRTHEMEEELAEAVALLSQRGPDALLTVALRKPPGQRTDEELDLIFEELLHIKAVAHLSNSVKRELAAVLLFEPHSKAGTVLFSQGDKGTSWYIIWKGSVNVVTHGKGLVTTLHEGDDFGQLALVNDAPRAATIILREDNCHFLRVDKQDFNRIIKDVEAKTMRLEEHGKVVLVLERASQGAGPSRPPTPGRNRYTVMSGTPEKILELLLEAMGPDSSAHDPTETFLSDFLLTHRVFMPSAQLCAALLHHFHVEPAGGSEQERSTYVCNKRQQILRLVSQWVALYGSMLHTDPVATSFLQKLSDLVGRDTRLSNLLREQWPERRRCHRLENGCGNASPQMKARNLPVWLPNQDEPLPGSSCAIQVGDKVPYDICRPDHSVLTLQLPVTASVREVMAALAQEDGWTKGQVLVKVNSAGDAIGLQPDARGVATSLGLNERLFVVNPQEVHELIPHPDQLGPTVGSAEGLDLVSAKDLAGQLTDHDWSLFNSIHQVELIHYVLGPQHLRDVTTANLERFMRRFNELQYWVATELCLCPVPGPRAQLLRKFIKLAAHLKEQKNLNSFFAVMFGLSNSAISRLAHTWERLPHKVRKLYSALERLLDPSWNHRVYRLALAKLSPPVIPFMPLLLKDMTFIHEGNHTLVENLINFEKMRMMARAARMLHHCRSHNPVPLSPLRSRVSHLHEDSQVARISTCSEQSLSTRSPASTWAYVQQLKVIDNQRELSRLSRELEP
How it was run: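 Nucleotide exchange followed as fluorescence loss when BODIPY-GDP leaves Rap1B (480 nm excitation, 540 nm emission), read at 5 min intervals over 30 min. Reaction: 100 nM EPAC1, 250 nM RAP1B-BODIPY-GDP, 50 uM GDP; ATA and DMSO define normalization.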
Further: nearly all actives have a fitted effect of over 75% in size.
Potency means the concentration at half of the fitted maximal effect.
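Wherever activity change, negative = inhibition is given: plate controls were DMSO for no effect and ATA control for full effect.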

| Compound | activity change, negative = inhibition | Potency |
| --- | --- | --- |
| CC(C)(C)OC(=O)NS(=O)(=O)NOCc1ccccc1 | 18.2% (inactive) |  |
| O=C(Nc1ccc(/C=C/c2ccc(NC(=O)c3cc(S(=O)(=O)O)c4cccnc4c3O)cc2S(=O)(=O)O)c(S(=O)(=O)O)c1)c1cc(S(=O)(=O)O)c2cccnc2c1O |  | 44.7 µM (active) |
| O=c1cc(-c2ccc(O)c(O)c2)oc2cc(O)cc(O)c12 |  | 50.1 µM (active) and 39.8 µM (active) |
| Cc1cc(NC(=O)Nc2ccc(N(C)C)cc2)c2cc(F)cc(F)c2n1 | -16.4% (inactive) |  |
| O=c1cc(-c2ccc(O)c(O)c2)oc2cccc(O)c12 | -20.1% (inactive) |  |
| COc1ccc(-n2c(=O)c(-c3ccc(F)cc3)nc3cnc(N4CCNCC4)nc32)cc1 | 10.7% (inactive) |  |
| Cc1c(C)c2c(c(C)c1O)CCC(C)(CCCC(C)CCCC(C)CCCC(C)C)O2 (stereo unspecified) | -7.36% (inactive) |  |
| C[C@]12C[C@H](O)CC(CO)(CO)C1[C@H](O)C[C@@]13CC4[C@@H](CC12)[C@@]4(C)C3 (stereo partly specified) | 22.1% (inactive) |  |
| O=C(c1csnn1)N1CCC[C@@]2(CCN(c3ncccn3)C2)C1 | 16.4% (inactive) |  |
| Fc1ccc(N2CCN(Cc3ccc4c(c3)CN(Cc3cccn3-c3cccnc3)CCO4)CC2)cc1 | -5.67% (inactive) |  |
| N[C@@H](Cc1ccc(O)c(I)c1)C(=O)O | -7.65% [at 75.8 µM] (inactive) |  |
| COc1ccc(C(=O)N2CCC3(CC2)CN(c2ncccn2)C3)cc1 |  | inactive |
| NCCC(=O)N[C@H](Cc1cnc[nH]1)C(=O)O | 7.46% (inactive) |  |
| [N-]=[N+]=Nc1nc2c(N)ncnc2n1C1OC(CO)C(O)C1O (stereo unspecified) | -15.6% (inactive) |  |
| CC(C)=CCCC1(C)C=Cc2c(O)c3c(c(CC=C(C)C)c2O1)OC12C(=CCCC1C(C)(C)O[C@@]2(C/C=C(\C)C(=O)O)C(=O)O)C3=O (stereo partly specified) |  | 89.1 µM (active) |
| Cc1noc(C)c1-c1cc(N(C)C)ncn1 | 17.9% (inactive) |  |
| O=C(c1n[nH]c2c1CCCC2)N1CCOc2ccc(C(O)C3CCCCC3)cc2C1 (stereo unspecified) | 1.38% (inactive) |  |
| CCCCCCCCCCCC[N+](C)(C)Cc1ccccc1 | 0.907% (inactive) |  |
| O=c1c(O)c(-c2ccc(O)cc2O)oc2cc(O)cc(O)c12 |  | inactive |
| O.O.O.O.O.O.O.O=S(=O)([O-])[O-].[Co+2] |  | 100 µM (active) |
| N#C/C(=C\c1ccc(O)c(O)c1)C(N)=O |  | inactive |
| CC1O[C@@H](O[C@@H]2C(O)C[C@H](O[C@@H]3C(O)C[C@@H](OC4CC[C@@]5(C)C6CC(O)[C@@]7(C)C(C8=CC(=O)OC8)CC[C@@]7(O)C6CC[C@@H]5C4)OC3C)OC2C)CC(O)[C@H]1O (stereo partly specified) | 14.6% (inactive) |  |
| CCCCC/C=C\C/C=C\C/C=C\C/C=C\CCCC(=O)O |  | 70.8 µM (active) and inactive |

| Compound | activity change, negative = inhibition | Potency |
| --- | --- | --- |
| CCCCCCCCCCC/C=C\C/C=C\CCCC(=O)O | -8.31% [at 15.3 µM] (inactive) |  |
| COc1cc(OC)c(OC)cc1CN1CCC(n2cc(C(=O)N3CCCCC3)nn2)CC1 | 4.84% (inactive) |  |
| O=C1C=CC2=C3c4cc(O)c(O)cc4C[C@]3(O)COC2=C1 | -29.8% (inactive) |  |
| OC(c1ccc2c(c1)CN(Cc1c[nH]c3ccccc13)CCO2)c1ccccn1 (stereo unspecified) | 8.66% (inactive) |  |
| O=C(Cn1cccn1)N1CCOc2c(cc(-c3ncc(C(F)(F)F)cc3Cl)cc2OCC2CCCO2)C1 (stereo unspecified) | 24.5% (inactive) |  |
| C=CC1=C(C)C2=CC3=NC(=C(CC(=O)[O-])C4=NC(=C(C)C4=C([O-])[O-])C=c4[n-]c(c(C)c4CC)=CC1=N2)C(CCC(=O)[O-])C3C.[Cu+2].[Na+].[Na+].[Na+] (stereo unspecified) |  | 89.1 µM (active) |
| COCc1c(C(=O)NC2CCCCC2)cnn1-c1nccc(-c2cc(C)sc2C)n1 | -11.3% (inactive) |  |
| CC(=O)c1ccc2oc3ccccc3c(=O)c2c1 | -1.3% (inactive) |  |
| C=CC(C)(C)c1[nH]c2ccccc2c1C1=C(O)C(=O)C(c2c[nH]c3c(CC=C(C)C)cccc23)=C(O)C1=O |  | 56.2 µM (active) |
| CC(C)(Sc1ccc(CCN(CCCCC2CCCCC2)C(=O)NC2CCCCC2)cc1)C(=O)O |  | 44.7 µM (active) |
| N#Cc1cccc(NC(=O)N2CCC3(CC2)CCN(C(=O)c2cnccn2)CC3)c1 | 12.3% (inactive) |  |
| CN1CCN(c2ncc3nc(-c4ccccc4)c(=O)n(CCC#N)c3n2)CC1 |  | inactive |
| Cc1cccc2[nH]cc(/C=C3/C=Nc4ccccc43)c12 | -26.7% (inactive) |  |
| COc1ccc(CNc2nc(-c3ccccc3OC)nc3ccccc23)c(OC)c1 |  | inactive |
| COc1ccc(-n2c(=O)c(CCc3ccccc3)nc3cnc(N4CCNCC4)nc32)cc1 | 10.6% (inactive) |  |
| Nc1ccc(O)cc1 |  | inactive |
| CC(Oc1ccccc1)C(=O)NCC1Cc2cc(F)cc(-c3ccccn3)c2O1 (stereo unspecified) | 0.154% (inactive) |  |
| COc1cccc(-c2oc3ccccc3c(=O)c2O)c1 | 2.87% (inactive) |  |
| O=C(Nc1nccs1)[C@@H]1CC=C[C@@H]2CCN(Cc3ccccc3)C(=O)[C@@H]21 | 7.38% (inactive) |  |
| CN1CCN(CCCN2c3ccccc3Sc3ccccc32)CC1 |  | inactive |
| N#C/C(=C\c1ccc(O)c(O)c1)C(=O)NCCCc1ccccc1 |  | 63.1 µM (active) and inactive |
| Nc1ncnc2c1nc(Br)n2C1OC(CO)C(O)C1O (stereo unspecified) | 8.26% (inactive) |  |
| Cc1cc(C)n(-c2cccc(C(=O)NCC3Cc4cccc(-c5cccnc5)c4O3)c2)n1 (stereo unspecified) | 6.83% (inactive) |  |
